Gli-Sufu block: antagonists of Gli-Sufu signaling; inhibition, % at 5 µM; Sufu-KO-LIGHT fibroblasts, Gli luciferase reporter luminescence; 340,000 tested, 0.74% active;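 active = inhibition above about 55%, limit read from the data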;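 note: 0% = DMSO-treated cells and 100% = wells with medium but no cells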
697 NFkB inh: inhibitors of the PMA/ionomycin-induced NF-kB reporter in 697 B cells; 697 B-cell NF-kB luciferase reporter, 16 h; inhibition, % at 4 µM; 330,000 tested, 0.33% active; AID 435022; in the data active = inhibition above about 35%
KLF5 inhibitor: kruppel-like factor 5 inhibition; DLD-1 KLF5 promoter-luciferase reporter, luminescence; inhibition, % at 5 µM; 290,000 tested, 0.23% active; AID 1700;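 active = inhibition above a per-plate limit of that plate's mean compound inhibition plus 3 SD, cut at about 60% in these data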;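 note: 0% = DMSO wells and 100% = LY294002 at 200 µM; higher means less KLF5 promoter-driven luciferase light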
aSyn UTR inh: MLPCN primary screen, SNCA 5' untranslated region. 300,000 tested, 0.82% active. AID 1813. alpha-synuclein 5'UTR reporter, inhibitor activity. inhibition, % (tested at 7.5 µM); in the data active = inhibition above about 60%;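 note: H4 neuroglioblastoma cells stably carrying SNCA 5'UTR luciferase fusion; 0% = DMSO wells and 100% = positive control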
Jurkat NFkB inh: inhibitors of the PMA/ionomycin-induced NF-kB reporter in Jurkat cells; PMA/ionomycin-induced NF-kB luciferase reporter, luminescence; inhibition, % at 4 µM; 330,000 tested, 0.53% active; in the data active = inhibition above about 50%
Mdm2-MdmX inh: human Mdm2/MdmX binding inhibition. O15151+Q00987. SaOS-2 split-luciferase Mdm2/MdmX complementation, luminescence. inhibition, % at 8 µM. 330,000 tested, 3% active. AID 485346;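 active = inhibition of at least 50% at 8 µM in the primary screen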
Target sequence (O15151 whole entry, looked up): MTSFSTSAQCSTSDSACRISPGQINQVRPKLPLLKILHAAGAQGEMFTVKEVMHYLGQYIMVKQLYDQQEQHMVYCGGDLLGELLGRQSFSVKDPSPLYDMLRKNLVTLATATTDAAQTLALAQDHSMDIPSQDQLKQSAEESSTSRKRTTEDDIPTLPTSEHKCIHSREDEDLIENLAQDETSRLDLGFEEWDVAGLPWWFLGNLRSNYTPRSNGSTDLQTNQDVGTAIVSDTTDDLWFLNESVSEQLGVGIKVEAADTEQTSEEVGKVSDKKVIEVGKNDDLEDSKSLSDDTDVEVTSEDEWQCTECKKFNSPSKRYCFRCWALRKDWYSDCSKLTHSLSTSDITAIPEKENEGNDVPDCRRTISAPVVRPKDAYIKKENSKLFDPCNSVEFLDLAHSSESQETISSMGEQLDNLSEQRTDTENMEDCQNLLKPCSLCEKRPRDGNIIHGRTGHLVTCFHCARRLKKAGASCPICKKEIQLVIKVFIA
Target sequence (Q00987 whole entry, looked up): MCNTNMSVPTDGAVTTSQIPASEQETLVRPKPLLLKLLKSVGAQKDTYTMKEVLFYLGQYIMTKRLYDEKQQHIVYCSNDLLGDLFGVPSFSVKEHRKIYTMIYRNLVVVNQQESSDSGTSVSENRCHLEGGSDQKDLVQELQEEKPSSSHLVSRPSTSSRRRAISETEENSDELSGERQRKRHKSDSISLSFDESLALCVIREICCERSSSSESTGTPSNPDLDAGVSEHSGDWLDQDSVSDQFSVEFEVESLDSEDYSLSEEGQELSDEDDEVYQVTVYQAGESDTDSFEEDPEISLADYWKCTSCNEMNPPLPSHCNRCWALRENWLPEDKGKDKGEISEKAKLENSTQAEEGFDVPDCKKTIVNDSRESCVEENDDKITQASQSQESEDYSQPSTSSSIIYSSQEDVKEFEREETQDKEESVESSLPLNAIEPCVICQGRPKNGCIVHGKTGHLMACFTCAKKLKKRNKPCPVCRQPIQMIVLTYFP
Mdm2 MdmX conf: human Mdm2/MdmX binding inhibition, confirmed | AID 489028 | luminescent assay | inhibition, % at 8 µM | 10,000 tested, 55% active | shares compounds with Mdm2-MdmX inh; in the data active = inhibition above about 40%
FLuc counter: full-length luciferase inhibition in Mdm2/MdmX counter-screen. shares compounds with Mdm2-MdmX inh. SaOS-2 full-length luciferase counterscreen, luminescence. inhibition, % at 8 µM. 6,200 tested, 77% active;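 active = mean inhibition at 8 µM reaching about 37%, which flags the compound as non-specific, limit read from the data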;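 note: p53-null SaOS-2 cells with luciferase driven by a doxycycline-inducible promoter; compound on cells about two nights before reading with doxycycline added after day one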
The depositor's hits bear a star; . = no result given. In the library only some 4.1% were active in any assay of this set; here they are far more common.

SMILES | Gli-Sufu block | 697 NFkB inh | KLF5 inhibitor | aSyn UTR inh | Jurkat NFkB inh | Mdm2-MdmX inh | Mdm2 MdmX conf | others
Cc1nn(C)c(Sc2ccccn2)c1[N+](=O)[O-] | 20 | 9 | -26 | -87 | 6 | 13 | .
NS(=O)(=O)c1ccc(NC(=O)c2cc(-c3cccs3)nc3ccccc23)cc1 | -5 | 12 | -3 | 10 | -9 | 87* | 30
COc1cc2c3nnc(-c4ccc(F)cc4)c-3cn(Cc3ccc(F)cc3)c2cc1OC | 8 | -12 | 0 | 11 | 25 | 100* | 20
Cc1ccc(-c2cc(-c3ccccc3)c(C#N)c(Br)n2)cc1 | -7 | 24 | -12 | -8 | 7 | 72* | -4
CN(CC(=O)Nc1ccc(N2CCOCC2)cc1)C(=O)CCNC(=O)c1ccc(Br)cc1 | -6 | -2 | . | -4 | -13 | 13 | .
Cc1c(C(=O)Nc2ccncc2)sc2nc(-c3ccc(F)cc3)cn12 | 20 | -30 | -28 | -28 | 0 | 67* | 9
COc1ccc(CCNC(=O)C(=O)NCC2OCCN2S(=O)(=O)c2cccs2)cc1 (stereo not given) | 2 | -7 | -15 | 11 | -2 | -16 | .
CCN(C(=O)COC(=O)c1c2c(nc3ccccc13)/C(=C/c1ccccc1)CC(C)C2)C1CCS(=O)(=O)C1 (stereo not given) | 12 | -14 | -13 | 27 | -13 | 53* | 52* | FLuc counter=55*
CCOC(=O)c1cc(NC(=O)c2ccccc2)c(=O)n2c1oc1ccccc12 | 5 | -1 | -21 | 10 | -9 | 56* | 7
CC1=NOC(=O)/C1=C\c1ccc(-c2cccc(Cl)c2)o1 | -12 | 21 | -6 | 15 | 21 | 96* | 15
O=C(Nc1cc(S(=O)(=O)N2CCCC2)ccc1Cl)c1cc(F)c(F)c(F)c1F | 3 | 23 | . | . | -9 | 20 | .
COc1cccc(/C=N/Nc2ncnc(N)c2[N+](=O)[O-])c1OC | -44 | -62 | -23 | 27 | -40 | -56 | .
CCc1ccc(Nc2n[n+](-c3ccccc3)c(-c3c(Cl)cccc3Cl)s2)cc1 | 7 | -4 | -18 | 10 | 26 | 100* | 96* | FLuc counter=56*
O=C1N/C(=N\N=C\c2ccc3ncccc3c2)SC1Cc1ccc(SC(F)F)cc1 (stereo not given) | -39 | -39 | -26 | -50 | -16 | 13 | .
Cc1ccc(C(=O)NC(Cc2cccc(C(F)(F)F)c2)C(=O)O)cc1 (stereo not given) | 2 | 10 | . | . | . | 17 | .
Cc1cc(Sc2ncnc(N)c2[N+](=O)[O-])ncn1 | 0 | -10 | -5 | -46 | 4 | 93* | -1
COC(C[C@H](O)CC(=O)[C@H](C)OCc1ccccc1)OC | 4 | 19 | . | -7 | 0 | 25 | .
O=C(Nc1ccc([N+](=O)[O-])cc1)/C(=C/c1cccc([N+](=O)[O-])c1)NC(=O)C1CCCCC1 | 5 | 0 | -16 | 14 | 6 | 27 | .
CCC(=O)Nc1ccc(SC#N)cc1C | -4 | 21 | -4 | 6 | 8 | 34 | .
CC(=O)Nc1ccc(-c2cc(-c3ccc(NC(C)=O)cc3)nc(-c3ccc(NC(C)=O)cc3)n2)cc1 | -12 | -22 | -19 | -14 | -16 | -5 | .
O=C(NCCOc1ccccc1Cl)c1cccc2c1C(=O)c1ccc(Cl)cc1S2(=O)=O | -9 | 5 | . | . | 4 | 59* | -3
C=CCC[C@H](Cc1ccc(F)cc1)C(=O)O[C@H](CNC(=O)[C@@H](CC=C)CC(=O)N(CCO)Cc1ccccc1)c1ccccc1 | 8 | -8 | . | . | 0 | 63* | 32
COc1ccc(/C=C/C(O)=C2/C(=O)NC3(C)CC2c2ccccc2O3)c(OC)c1OC (stereo not given) | 11 | 10 | 14 | -21 | 0 | 11 | .
Cc1cc(C)cc(NC(=S)NCc2ccc3[nH]c4c(c3c2)CCCC4)c1 | 1 | -121 | 8 | 40 | 0 | 83* | 21
COc1ccc(/C=C/C(=O)N(C)CC(=O)Nc2cccc(F)c2)cc1S(=O)(=O)N1CCCCC1 | -2 | 5 | . | . | 43 | 52* | 55* | FLuc counter=69*
SMILES | Gli-Sufu block | 697 NFkB inh | KLF5 inhibitor | aSyn UTR inh | Jurkat NFkB inh | Mdm2-MdmX inh | Mdm2 MdmX conf | others
Fc1cc(NC(=S)NCc2ccc(CNC(=S)Nc3ccc(Cl)c(F)c3)cc2)ccc1Cl | -4 | 10 | -37 | 22 | -7 | 50* | 5
CCC(=O)Nc1ccc(-c2csc(C)n2)cc1 | -50 | -24 | -18 | -81 | -32 | -30 | .
COc1cc(Cl)c(NC2=CC(=O)C(=O)c3ccccc32)c(OC)c1 | 6 | -35 | . | . | 32 | 53* | 59* | FLuc counter=50*
COc1ccc(-c2cc(=Nc3c(C)n(C)n(-c4ccccc4)c3=O)c3ccccc3o2)cc1 | 25 | -64 | -157 | -270 | -69 | -54 | .
Cc1cc(OCC(=O)OCC(=O)NCC2CCCO2)ccc1Cl (stereo not given) | 18 | 3 | . | . | 0 | 3 | .
CSc1ncc(S(=O)(=O)c2ccccc2)c(=O)[nH]1 | -16 | -4 | 6 | 11 | -2 | 0 | .
O=C(CCl)c1ccc2c(c1)CCN2C(=O)C1CCCCC1 | 41 | 13 | -46 | -10 | 13 | 97* | 53* | FLuc counter=79*
CCOc1ccc(NC(=O)CSc2nc(=O)n(CCCN3CCOCC3)c3c2CCC3)cc1 | 10 | 4 | . | -4 | -3 | 34 | .
Fc1ccccc1SCc1nnc(-c2ccccc2Br)o1 | -127 | -245 | -114 | -49 | -131 | -107 | .
Cc1ccc(S(=O)(=O)N2CCC(C(=O)N[C@@H](C)C(=O)Nc3ccc(F)cc3)CC2)cc1 | . | 0 | -21 | 23 | -13 | 28 | .
Cc1cccc(NC(=O)c2cc(-c3ccc(C)c(C)c3O)n[nH]2)c1 | -44 | 5 | -64 | -211 | -42 | 53* | -37
Clc1cncc(Cl)c1N/N=C/c1ccncc1 | 3 | 24 | -1 | 32 | 35 | 65* | 63* | FLuc counter=28
Cc1ccc(S(=O)(=O)c2nnn3c2nc(NCCCN2CCCC2=O)c2ccccc23)cc1C | -16 | -1 | -15 | 0 | 8 | 34 | .
C[C@@H]1CN([C@@H](C)CO)C(=O)Cc2cc(NS(=O)(=O)c3ccccc3)ccc2O[C@H]1CN(C)Cc1ccncc1 | -5 | 16 | . | . | -5 | 11 | .
O=C(CCC(=O)c1cccs1)NCc1ccccc1Cl | 0 | 3 | . | . | -2 | 16 | .
O=C(COc1ccccc1C(=O)O)Nc1ccc(SC(F)F)cc1 | 3 | 5 | -36 | 26 | -5 | 7 | .

Source: PubChem BioAssay
